Measured values reported in PubChem BioAssay AID588849 (Broad Institute, 2011).
Potency and affinity values are given separately. Active and inactive are the calls of the source. The rule behind the calls is not given here.

Each molecule was assayed against CAAX prenyl protease 2 (Homo sapiens) (UniProt Q9Y256) (assay: human Rce1 protease inhibitors, dose response, biochemical, yeast membranes, quenched-peptide fluorescence, cherry-pick (AID 588849)). Settings: yeast membrane fractions expressing human Rce1, quenched-peptide fluorescence, 4 h; series mostly up to 10 µM.
Sequence of CAAX prenyl protease 2 (Homo sapiens) (Q9Y256 whole entry, looked up): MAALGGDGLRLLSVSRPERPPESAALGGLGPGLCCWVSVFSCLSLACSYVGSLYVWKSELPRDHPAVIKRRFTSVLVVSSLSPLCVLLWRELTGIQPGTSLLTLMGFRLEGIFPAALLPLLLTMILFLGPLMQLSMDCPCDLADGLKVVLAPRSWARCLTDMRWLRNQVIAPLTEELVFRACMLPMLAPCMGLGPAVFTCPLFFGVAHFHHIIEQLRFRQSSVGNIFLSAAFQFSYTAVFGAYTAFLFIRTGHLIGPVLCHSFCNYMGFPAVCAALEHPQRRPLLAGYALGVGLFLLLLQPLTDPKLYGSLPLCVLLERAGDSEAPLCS

outcome, inactive:
COc1cccc(-c2nc(C#N)c(N3CCN(C(=O)c4ccco4)CC3)o2)c1
Cc1cc(C)n(-c2nc3ccccc3c(=O)n2OCC(=O)N(C)C)n1
CCCC(=O)N1CCN(c2ccc(NC(=O)c3cc4ccccc4o3)cc2Cl)CC1
COc1ccc([N+](=O)[O-])cc1CSc1ccccn1
O=C(COc1ccc2ccc(=O)oc2c1)NCCc1c[nH]c2ccc(F)cc12
CCC1(c2ccccc2)NC(=O)N(CC(=O)Nc2ccc3c(C)cc(=O)oc3c2)C1=O (stereo not drawn)
CC(C)c1c(C(=O)N/N=C/c2c[nH]c3ccccc23)nnn1-c1nonc1N
COC(=O)c1sccc1NC(=O)CSc1nnnn1-c1ccccc1C
CCOC(=O)c1nnn2c1nc(N1CCOCC1)c1ccccc12
CC1=CC2=NC(=O)CC(C)(C(=O)N(CC(=O)NC3CCCC3)Cc3ccccc3)N2C=C1 (stereo not drawn)
COc1ccccc1NC(=O)/C(=C\c1cccnc1)NC(=O)c1ccc(C)cc1
CN(C)CCN(C(=O)c1ccc2ccccc2c1)c1nc2ccc(Br)cc2s1
COc1ccc2[nH]c(C(=O)NCCCn3ccnc3)cc2c1
O=C(C1CCC(=O)N(C2CC2)C1)N1CCN(c2ccccc2Cl)CC1 (stereo not drawn)
Cc1ccc(-c2cc(-c3ccccc3)c(C#N)c(Br)n2)cc1
C/C(=N\NC(=O)c1ccc(Br)cc1)c1cccc(NC(=O)c2cccnc2)c1
CCCOc1ccc(-c2c(C(=O)N/N=C/c3cccs3)nnn2-c2nonc2N)cc1
CCCCNC(=S)N=Nc1c(O)n(Cc2ccccc2)c2ccccc12
CCN(CC)CCCNC(=O)CCc1c(C)n(CC)c2cc(-c3ccccc3OC)nn2c1=O
CC(=O)Nc1ccc(Cl)cc1C1COC(=O)C1=N (stereo not drawn)
Cc1ccccc1NS(=O)(=O)c1ccc(C(=O)NCC(c2ccccc2)N(C)C)cc1 (stereo not drawn)
CCOc1ccc(N(Cc2ccc(OC)cc2)C(=O)c2ccco2)cc1
COC(=O)/C=c1\[nH]c2nnc(C)n2c1=O
CCCCOC(=O)Nc1nc(C)c(C(=O)OCC)s1
Cc1ccc(C2(COC(=O)C(C)C)CO2)c(OC(=O)C(C)C)c1 (stereo not drawn)
CCOC(=O)C[C@H]1c2ccccc2S(=O)(=O)N1Cc1cc(OC)c(OC)c(OC)c1
CC(=O)c1c(O)cc(O)c(C(C)=O)c1O
Cc1ccc(NC(=O)CCc2ccc(S(=O)(=O)NC3CCCCC3)cc2)cc1
Cc1cc(N2CCN(C(c3ccccc3)c3ccccc3)CC2)n2ncnc2n1
COC(C/C=C/C(=O)[C@H](C)OCc1ccccc1)OC
CCCCNC(=S)NNC(=O)CCn1cc(C)cn1
COc1ccc(-c2ccc3oc(-c4ccc(OC)cc4)c(-c4ccc(OC)cc4)c3c2)cc1
CSc1ccc(C(=O)C2CCCN(C(=O)c3cccnc3SC)C2)cc1 (stereo not drawn)
Cc1c(Cc2ccccc2)c(=O)oc2c(C)c(OCC(=O)N3CCC(C(=O)O)CC3)ccc12
O=C(CN(C1CCCCC1)C1CCCCC1)N1CCc2ccccc2C1
C#CCNC(=O)C1=C[C@@H](C2CCCCC2)C[C@@H](OCc2ccc(CO)cc2)O1
Cc1cc(C(=O)N/N=C/c2c3ccccc3cc3ccccc23)n[nH]1
COc1ccc(Cc2nc3ccc(C(=O)N4CCCC4)cc3o2)cc1
